From PubChem BioAssay
Gli-Sufu antag: Gli-Sufu pathway antagonists, primary screen, luciferase luminescence, Sufu-KO-LIGHT cells, uHTS | Sufu-KO-LIGHT fibroblasts, Gli luciferase reporter luminescence | inhibition, % at 5 µM | 340,000 compounds, 0.74% hits | AID 588413, 2011;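 active = inhibition above about 55%, limit read from the data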;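 also: 0% = DMSO-treated cells and 100% = wells with medium but no cells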
NCOA1 inh: SRC1 coactivator transcriptional activity inhibitors, primary screen, cell-based, luminescence | AID 588354, 2011 | inhibition, % at 3.6 µM | 360,000 compounds, 0.12% hits | Nuclear receptor coactivator 1 (Homo sapiens), Q15788 | HEK293 GAL4-SRC1 luciferase reporter;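 active = inhibition above the campaign mean plus 3 SD, with each screening campaign given its own cutoff, cut at about 60% in these data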;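 also: 0% = DMSO treated cells and 100% = gossypol at 36 µM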
Shn3 3UTR inh: reduction of Shn3 3'UTR firefly luciferase signal, primary screen, Schnurri-3 inhibitor project, cell-based, Clone20 osteoblasts, set 2; Clone20 osteoblast Shn3 3'UTR firefly luciferase, 24 h; inhibition, % at 12.5 µM; 360,000 compounds, 0.52% hits;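 active = mean inhibition of at least 75% with every replicate also reaching 75%; inconclusive = mean inhibition at least 75% but some replicate below; inactive = mean inhibition below 75%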;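 also: 0% = median of neutral control wells and 100% = pilot-screen positive control compound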
NCOA2 inhibitor: inhibition of GAL4-SRC2 driven luciferase reporter, primary screen, SRC2 inhibitor project, cell-based, luminescence | Nuclear receptor coactivator 2 (Homo sapiens), Q15596 | 370,000 compounds, 0.17% hits | HEK293 GAL4-SRC2 luciferase reporter | inhibition, % at 9 µM;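 active = inhibition above the mean inhibition of all tested compounds plus 3 SD, set per campaign, cut at about 52% in these data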;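 also: 0% = DMSO treated cells and 100% = cells given Gossypol at 36 µM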
NR5A2 inv ag: LRH-1 (NR5A2) inverse agonists, primary screen, cell-based, luminescence, HEK293T, StAR-luciferase reporter; LRH-1 transfected, 24 h; inhibition, % at 3.6 µM; 360,000 compounds, 0.13% hits;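 active = inhibition above the mean inhibition of all tested compounds plus 3 SD, cut at about 73% in these data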;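 also: 0% = DMSO wells and 100% = reporter-only cells lacking LRH-1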
SRC3 inh: SRC3 coactivator transcriptional activity inhibitors, primary screen, cell-based, luminescence; 360,000 compounds, 0.17% hits; HEK293 GAL4-SRC3 luciferase reporter; inhibition, % at 3.6 µM; AID 588352, 2011; Nuclear receptor coactivator 3 (Homo sapiens), Q9Y6Q9;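 active = inhibition above a per-campaign cutoff, the mean of all compounds plus 3 SD, cut at about 60% in these data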;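 also: 0% = DMSO-treated cells and 100% = gossypol-treated cells at 36 µM; higher means less SRC3-driven luciferase light from the GAL4 reporter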
* hit, by the source's call; ? = inconclusive; . = no result given; ! = a repeat was not active. In the library only some 1.1% were active in any assay of this set; here they are far more common.

SMILES	Gli-Sufu antag	NCOA1 inh	Shn3 3UTR inh	NCOA2 inhibitor	NR5A2 inv ag	SRC3 inh
C[C@H]1CCC/C=C/[C@@H]2C[C@H](O)C[C@H]2[C@H](O)[C@H](S(=O)c2ccc(O)cc2)CC(=O)O1 (stereo partly specified)	28	2	87*	-30	79*	63*
CCN1CSC(=S)N(Cc2ccccc2)C1	63*	-12	11	-28	12	-14
CCN1/C(=C/C(C)=C/c2sc3ccccc3[n+]2CC)Sc2ccccc21	90*	39	88*	-8	77*	70*
Cc1nc2cc(C(=O)N3CCN(C(=O)C(Cl)Cl)CC3)ccc2n1C1CCCC1	.	.	.	15	.	.
Cc1cc(OC(C)CCN2CCC(C(O)(c3ccccc3)c3ccccc3)CC2)ccc1Br (stereo unspecified)	.	.	.	5	.	.
COC(=O)[C@]12C[C@H](CC(=O)N3CCCCC3)C(=O)N(Cc3cccc4ccccc34)C1=C[C@H](C(C)(C)C)O[C@@H]2C	.	.	.	14	.	.
COC(=O)C1CN(Cc2ccc(OC)cc2)CCS(=O)(=O)N1Cc1cn(Cc2ccccc2)nn1 (stereo unspecified)	.	.	.	5	.	.
NC(=Nc1nc(-c2ccccn2)cc2ccccc12)c1ccccn1	87*	71*	88*	-69	57	81*
CCN(CC)c1ccc2c(c1)oc(=O)c1c(Cl)cc(=O)oc12	-6	-43	96*	.	-57	-4
CCOC(=O)[C@]12CCCCC/C=C\1N(CCc1ccc(Cl)cc1)C(=O)[C@H]2CC(=O)NCC12CC3CC(CC(C3)C1)C2	.	.	.	-25	.	.
C=CCNc1nc(N2CCOCC2)c(C#N)c2c1CN(C)CC2	9	-1	97*	-6	6	-3
Cc1ccc(-c2nc(-c3ccccn3)no2)cc1	75*	51	92*	75*	43	57
CC(=NNC(=S)Nc1ccccc1)c1ccccn1	.	54	80	3	81*	51
CC(=O)n1cc(N(C(=O)CCl)c2ccc(C)cc2)c2ccccc21	4	-6	.	61*	39	27
O=C(N/N=C/c1cc([N+](=O)[O-])ccc1O)c1ccc(COc2ccc3c(c2)CCC3)o1	-56	6	88*	-12	-5	-13
Cc1ccc(C)c(NC(=O)Cn2nnc(-c3ccncc3)n2)c1	.	.	.	10	.	.
N#Cc1ccc(Cn2ccc3ccc(-c4ccc5ccn(C(=O)C6CCCCC6)c5c4)cc32)cc1	.	.	.	24	.	.
Cc1ccc(CN2CCCCC(NC(=O)Nc3ccccc3)C2=O)cc1 (stereo unspecified)	.	.	.	31	.	.
NC(=S)n1[nH]c(-c2ccc([N+](=O)[O-])cc2)c(N=Nc2ccccc2[N+](=O)[O-])c1=O	2	-65	9	5	1	-1
Cc1ccc(NC(=O)OC2CCC23CCCCC3)cc1 (stereo unspecified)	.	.	.	-61	.	.
COc1ccc(/C=C/C(=O)N2CC(C)OC(C)C2)cc1OC (stereo unspecified)	.	-3	-7	-37	6	8
CNc1ccc2ncc(-c3ccc(OC)c(OC)c3)n2n1	.	78*	29	59*	26	49
COC(=O)C[C@H]1CC[C@@H]2[C@@H](COc3ccc(NS(=O)(=O)c4ccccc4Cl)cc3C(=O)N2C)O1	.	.	.	-19	.	.
Cc1cccc(-n2c(CNC(=O)c3ccccc3)nnc2SCC(=O)Nc2nccs2)c1	-1	59	-13	11	85*	-16
Cc1oc(-c2ccc3c(c2)OCCO3)cc1C(=O)O	34	18	-3	74*	14	29
SMILES	Gli-Sufu antag	NCOA1 inh	Shn3 3UTR inh	NCOA2 inhibitor	NR5A2 inv ag	SRC3 inh
COc1ccc(C2C(O)C(c3c[nH]c4ccccc34)=NN2C(=O)CCl)cc1 (stereo unspecified)	86*	-39	96*	73*	-6	19
CN[C@H]1C[C@H]2c3[nH]c4cccc(-c5cccc(F)c5)c4c3CCN2C(=O)[C@H]1[C@H](C)O	.	.	.	22	.	.
O=S1(=O)c2c(cccc2N2CCC[C@H]2CO)O[C@@H]2CCN1C2	.	.	.	-14	.	.
COc1cccc(/C=N/Nc2nc(Nc3ccc([N+](=O)[O-])cc3)nc(N3CCCC3)n2)c1O	24	4	89*	-9	-20	14
O=C(/C=C/c1ccccc1)CC(O)(c1ccccc1)C(F)(F)C(F)F (stereo unspecified)	-2	14	25	35	23	34
Cc1nn(-c2ccccc2)c2sc(C(=O)NC3CCCCCCC3)cc12	.	.	.	3	.	.
Cc1cc(C)n2c(=O)c3ccc(Cl)cc3nc2c1C#N	-7	-2	-4	19	-7	-15
C=CC[n+]1c(/C=C2\C=Cc3cc(C)ccc3N2CC)ccc2ccccc21	90*	27	93*	16	89*	71*
Nc1nc(N)nc(-c2ccc(Oc3ccccc3)cc2)n1	-5	-12	-36	9	-6	-6
CC(CCN1CCC(C(O)(c2ccccc2)c2ccccc2)CC1)Oc1ccc(OC(F)(F)F)cc1 (stereo unspecified)	.	.	.	5	.	.
CC(=O)N1CCN(c2ccc(NC(=O)c3ccc([N+](=O)[O-])o3)cc2Cl)CC1	27	-29	96*	17	42	-4
CNc1nc2cc([N+](=O)[O-])c([N+](=O)[O-])cc2nc1NC	84*	10	81	16	7	46
CC[N+]1(C)CCC(O)(/C=C/c2ccccc2)C(C(=O)/C=C/c2ccccc2)C1 (stereo unspecified)	-9	-29	99*	1	-33	-32
CC(C)(C)n1nnnc1C(c1ccc(C(F)(F)F)cc1)N(Cc1ccccc1)Cc1ccco1 (stereo unspecified)	7	9	88*	-2	4	20
O=C1S/C(=C/c2ccc(N3CCOCC3)o2)C(=O)N1Cc1c(F)cccc1Cl	-1	3	9	-19	-14	-25
O=C(C1CCC(CNS(=O)(=O)c2cccs2)CC1)N1CCN(c2ccc(Cl)cc2)CC1 (stereo unspecified)	43	31	88*	14	5	45
CN(CC1CCCO1)S(=O)(=O)c1ccc(C(=O)Nc2nc(-c3ccccn3)cs2)cc1 (stereo unspecified)	34	32	90*	.	58	29
S=C(NCCCc1cnc[nH]1)NCCCN(Cc1ccc(Cl)cc1)c1ccc(Br)cn1	.	6	29	45	94*	61
COc1ccc(-c2csc(NC(=O)c3ccccc3F)n2)cc1	-6	8	-9	-10	-20	-30
COC(=O)[C@]12C[C@H](CC(=O)N3CCN(C(=O)c4ccco4)CC3)C(=O)N(Cc3cccc4ccccc34)C1=C[C@H](COCc1ccccc1)O[C@@H]2C	.	.	.	17	.	.
CCCc1sc(N/N=C/c2ccccn2)nc1-c1ccc(F)cc1	60*	-31	77	.	-14	0
COc1ccc2c(c1)c([C@@H]1[C@H](C)[C@H]3CCCC[C@H]3CN1S(=O)(=O)c1ccc(C)cc1)cn2C	6	-26	20	4	2	-4
Cc1nc2ccc(S(=O)(=O)NCC(=O)NCc3ccccc3C)cc2s1	.	.	.	2	.	.
C=C1CC(COc2cc(=O)oc3ccccc23)(c2ccccc2)OC1=O (stereo unspecified)	6	-22	97*	-11	-9	-10
